# Shown is part of a subset that was picked to be rich in hits.
# C diff growth = C. difficile growth inhibition; growth activity, negative = inhibition, % at 16 µg/mL (by protocol); 86,000 compounds, 0.25% hits; Clostridium difficile clinical isolate growth, OD600, 24 h; hits give low values;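 active means mean growth activity at or below -80% and every replicate also at or below -80%; inconclusive means mean at or below -80% but some replicate above -80%; inactive means mean growth activity above -80%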;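 further: 0% = DMSO wells and -100% = levofloxacin 16 µg/mL wells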
# T cruzi growth-1 = inhibitors of T. cruzi proliferation; T. cruzi beta-gal in NIH3T3, GalScreen luminescence, 90 h; inhibition, % at 8.34 µM; 77,000 compounds, 5.9% hits;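 active means mean inhibition above about 93%, with at least 55% of replicates each passing it, limit read from the data, passing the limit was not always enough; inconclusive means only one of those two conditions holds; inactive means neither condition holds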
# T cruzi growth-2 = inhibitors of T. cruzi proliferation; shares compounds with T cruzi growth-1; T. cruzi beta-gal in NIH3T3, GalScreen luminescence, 90 h; inhibition, % at 8.35 µM; 5,600 compounds, 72% hits;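 active means mean replicate inhibition above about 95% and at least 55% of replicates individually reaching it, limit read from the data; inconclusive means only one of the two criteria is met; inactive means neither criterion is met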
# T cruzi growth-3 = blocks T. cruzi growth in NIH3T3 host cells. shares compounds with T cruzi growth-1. T. cruzi beta-gal in NIH3T3, GalScreen luminescence, 90 h. 5,600 compounds, 21% hits. inhibition, % at 2.09 µM. AID 651740;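 active means mean inhibition above about 95%, with at least 55% of replicates also reaching it, limit read from the data; inconclusive means meets just one of the two conditions; inactive means meets neither condition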;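 further: plate controls were neutral control median for no effect and positive control median for full effect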
# NIH3T3 tox = kills mouse NIH/3T3 fibroblasts; shares compounds with T cruzi growth-1; NIH/3T3 viability, CellTiter-Glo ATP luminescence, 90 h; cytotoxicity (signal decrease), % at 8.35 µM; 5,600 compounds, 14% hits; AID 651742;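 active means mean signal decrease across replicates above about 35% based on untreated-well scatter, with enough replicates individually passing, limit read from the data; inconclusive means no rule stated though some were filed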;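 further: 0% = median of neutral control wells and 100% = median of positive control wells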
# NIH3T3 tox 2 = kills mouse NIH/3T3 fibroblasts | shares compounds with T cruzi growth-1 | inhibition, % at 24.9 µM | 5,600 compounds, 56% hits | NIH/3T3 viability, CellTiter-Glo ATP luminescence, 90 h;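 active means mean loss of cell viability signal at or above a set limit, and enough replicates individually reaching it; inconclusive means meets only the mean limit or only the replicate share; inactive means meets neither condition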;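 further: 0% = median of neutral control wells and 100% = median of positive control wells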
# Starred values were filed as active, the others as inactive; ? = inconclusive; . = not tested or not shown.
SMILES,C diff growth,T cruzi growth-1,T cruzi growth-2,T cruzi growth-3,NIH3T3 tox,NIH3T3 tox 2
CN(C)CC(=O)N1[C@H](C#N)[C@H](c2ccc(C#CC3CCCCC3)cc2)[C@H]1CO,6.1,92.8,.,.,.,.
O=C(C[C@H]1CC[C@H]2[C@@H](COC[C@@H](O)CN2C(=O)c2cccnc2)O1)NCC1CC1,43.7,.,.,.,.,.
CCS(=O)(=O)N1CCCCN2[C@H](CO)[C@H](c3ccc(-c4cccc(C#N)c4)cc3)[C@H]2C1,-4.7,127.9*,97.2*,52.9,52.5*,45.9*
C[C@@H]1CN([C@@H](C)CO)S(=O)(=O)c2ccc(C#Cc3ccncc3)cc2O[C@H]1CN(C)S(=O)(=O)c1ccc(F)cc1,2.4,90.5,.,.,.,.
C[C@@H]1CCCCO[C@@H](CN(C)C(=O)CCC(F)(F)F)[C@@H](C)CN([C@H](C)CO)C(=O)c2cc(NS(=O)(=O)c3ccc(Cl)cc3)ccc2O1,-0.7,84.6,.,.,.,.
C[C@@H]1CN([C@@H](C)CO)C(=O)c2cc(NC(=O)Cc3ccccc3)ccc2O[C@H]1CN(C)Cc1ccncc1,-1.6,-53.6,.,.,.,.
CCCNC(=O)N1[C@H](CO)[C@@H](c2ccccc2)C12CN(C(=O)c1cccnc1)C2,0.8,.,.,.,.,.
COc1ccc2c3c(n(C)c2c1)[C@H](CO)N(C(=O)c1cccnc1)CC31CN(C(=O)c2cccnc2)C1,52.5,.,.,.,.,.
C[C@@H]1CCCCO[C@H](CN(C)Cc2ccccc2)[C@H](C)CN([C@@H](C)CO)C(=O)c2cc(NC(=O)NC3CCCCC3)ccc2O1,-3.8,?,100.3*,14.7,0.6,100.2*
C[C@H](CO)N1C[C@H](C)[C@H](CN(C)C(=O)c2ccncc2)Oc2cc(C#Cc3ccncc3)ccc2S1(=O)=O,1.0,30.9,.,.,.,.
O=C(C[C@H]1C=C[C@H](NC(=O)c2ccccc2)[C@@H](CO)O1)NCc1ccncn1,.,-18.9,.,.,.,.
CN(C)C(=O)c1ccc(-c2ccc([C@@H]3[C@H]4CN(C(=O)C5CCCC5)CCCCN4[C@H]3CO)cc2)cc1,-12.8,114.3*,80.1,59.6,37.6*,37.6*
CCCNC(=O)N1[C@@H](C#N)[C@H](c2ccc(C#Cc3cccc(F)c3)cc2)[C@@H]1CO,-11.3,?,99.0*,43.0,20.9,?
COc1cc2c(cc1OC)CN(C(=O)[C@@H]1[C@H]3C(=O)O[C@H](c4ccccc4)[C@H](c4ccccc4)N3[C@H](c3ccccc3OCCO)[C@@]13C(=O)Nc1ccc(C#CC4(O)CCCCCC4)cc13)CC2,2.9,.,.,.,.,.
CC(C)CC#Cc1cnc2c(c1)C(=O)N([C@@H](C)CO)C[C@@H](C)[C@H](CN(C)C(=O)Nc1cc(F)ccc1F)O2,-7.6,115.0*,101.4*,99.7*,12.7,74.4*
C[C@H](CO)N1C[C@H](C)[C@@H](CN(C)S(=O)(=O)c2ccc(Cl)cc2)Oc2c(NC(=O)CCCCCC(=O)Nc3ccccc3N)cccc2C1=O,-8.9,102.9*,109.3*,88.4,-5.0,1.6
O=C(N[C@H]1CC[C@@H](CCn2cc(-c3ccccn3)nn2)O[C@@H]1CO)c1ccncc1,-1.9,17.8,.,.,.,.
C[C@H]1CN([C@@H](C)CO)C(=O)Cc2cc(NS(=O)(=O)c3ccc(Cl)cc3)ccc2O[C@@H]1CN(C)Cc1ccccc1,-1.0,101.8*,104.5*,50.5,-14.7,82.6*
Cc1ccc(S(=O)(=O)N(C)C[C@H]2Oc3cc(Br)ccc3S(=O)(=O)N([C@H](C)CO)C[C@@H]2C)cc1,8.1,110.1*,107.0*,81.0,32.8,60.6*
Cc1noc(C)c1NC(=O)Nc1ccc2c(c1)C(=O)N([C@H](C)CO)C[C@@H](C)[C@H](CN(C)Cc1ccc3c(c1)OCO3)OCCCC[C@H](C)O2,3.6,-8.9,.,.,.,.
Cc1noc(C)c1NC(=O)Nc1ccc2c(c1)C(=O)N([C@H](C)CO)C[C@@H](C)[C@H](CN(C)S(=O)(=O)c1ccc(F)cc1)OCCCC[C@H](C)O2,-9.3,-14.7,.,.,.,.
C[C@@H]1CN([C@H](C)CO)C(=O)c2cc(NC(=O)Nc3ccc(F)cc3)ccc2O[C@@H](C)CCCCO[C@H]1CN(C)S(=O)(=O)c1ccc(Cl)cc1,-7.3,87.9,.,.,.,.
COCC#Cc1ccc([C@@H]2[C@@H](CO)N3CCCCN(S(=O)(=O)c4ccccc4C)C[C@@H]23)cc1,6.6,30.5,.,.,.,.
Cc1noc(C)c1NC(=O)Nc1ccc2c(c1)C(=O)N([C@@H](C)CO)C[C@H](C)[C@@H](CN(C)C(=O)Nc1cccc3ccccc13)OCCCC[C@H](C)O2,-8.8,31.9,.,.,.,.
CO[C@H]1CN(C)C(=O)c2ccc(NC(=O)CC(F)(F)F)cc2OC[C@@H](C)N(C(=O)C2CC2)C[C@@H]1C,-2.0,.,.,.,.,.
SMILES,C diff growth,T cruzi growth-1,T cruzi growth-2,T cruzi growth-3,NIH3T3 tox,NIH3T3 tox 2
C[C@H]1CN([C@@H](C)CO)C(=O)c2cc(/C=C/c3ccccc3)cnc2O[C@H]1CN(C)Cc1ccccc1,9.3,61.9,.,.,.,.
COCC#Cc1ccc([C@H]2[C@@H](CO)N3CCCCN(C(=O)CN(C)C)C[C@H]23)cc1,2.3,120.7*,50.5,35.5,-24.2,-4.0
COc1ccc(-c2ccc([C@@H]3[C@@H](CO)N4CCCCN(C(=O)c5ccc(F)cc5)C[C@H]34)cc2)cc1,-2.3,122.8*,?,18.2,-5.4,56.9*
CCCNC(=O)[C@H]1[C@H](CO)[C@H]2Cn3c(ccc(-c4ccccc4OC)c3=O)[C@@H]1N2C(=O)NCCC,-0.2,-3.8,.,.,.,.
C[C@H]1CN([C@@H](C)CO)C(=O)c2cccc(NC(=O)C3CCOCC3)c2O[C@H]1CN(C)C(=O)NC1CCCCC1,2.8,53.3,.,.,.,.
COc1ccc(S(=O)(=O)N(C)C[C@@H]2OCCCC[C@H](C)Oc3ccc(NC(=O)Nc4ccccc4)cc3C(=O)N([C@H](C)CO)C[C@@H]2C)cc1,-4.0,110.4*,106.2*,67.9,7.2,22.6
C[C@H](CO)N1C[C@H](C)[C@@H](CN(C)Cc2ccc(-c3ccccc3)cc2)Oc2ccc(NC(=O)CCN3CCOCC3)cc2CC1=O,-3.0,99.3*,113.5*,54.2,13.3,104.6*
CC(C)CC#Cc1ccc2c(c1)O[C@@H](CN(C)Cc1ccccn1)[C@H](C)CN([C@H](C)CO)S2(=O)=O,7.3,122.8*,103.5*,64.6,19.2,104.8*
CC(C)NC(=O)Nc1cccc2c1O[C@H](CN(C)S(=O)(=O)c1ccc(Cl)cc1)[C@H](C)CN([C@H](C)CO)C2=O,-3.0,.,.,.,.,.
CC(C)CC#Cc1ccc2c(c1)O[C@H](CN(C)C(=O)C1CCOCC1)[C@@H](C)CN([C@H](C)CO)S2(=O)=O,0.3,82.2,.,.,.,.
CC(C)CC#Cc1ccc([C@@H]2[C@@H](CO)N3CCCCN(S(=O)(=O)c4ccc(F)cc4)C[C@H]23)cc1,17.8,55.1,.,.,.,.
OC[C@H]1[C@H](c2ccc(C#CC3CC3)cc2)[C@@H]2CN(CCC(F)(F)F)CCCCN12,33.0,90.4,.,.,.,.
COc1ccccc1S(=O)(=O)N(C)C[C@@H]1Oc2ncc(-c3ccc(C)cc3)cc2C(=O)N([C@H](C)CO)C[C@@H]1C,0.4,60.6,.,.,.,.
COCC#Cc1ccc([C@@H]2[C@H]3CN(C(=O)CN(C)C)CCCCN3[C@H]2CO)cc1,-2.0,109.1*,?,13.3,-11.9,6.1
